Only some compounds are listed: those with a hit (about 3.6% of all), similar ones and a draw of the others.
SARS 3CLpro inh = SARS-CoV 3CLpro protease inhibition | P0C6X7 | recombinant SARS-CoV 3CLpro, quenched FRET peptide cleavage | inhibition, % at 6 µM | 290,000 compounds, 0.14% hits; in the data active means inhibition above about 12%
BoNT-F LC inh = BoNT F light chain protease inhibition | 360,000 compounds, 0.22% hits | AID 588497 | Multiplex microsphere protease cleavage assay, flow cytometry | inhibition, % at 10 µM; in the data active means inhibition above about 35%, passing the limit was not always enough; inconclusive means no clear call, values can overlap the other calls; further: plate controls were buffer without enzyme for full effect and enzyme alone for no effect
Anthrax LF inh2 = inhibitors of Bacillus anthracis lethal factor protease; multiplex microsphere protease cleavage assay, LF; P15917; inhibition, % at 10 µM; 360,000 compounds, 0.12% hits; AID 588501; further: plate controls were buffer without enzyme for full effect and enzyme alone for no effect
BoNT-A LC inh2 = blocks Botulinum neurotoxin A light chain protease; multiplex microsphere protease substrate cleavage, flow cytometry; inhibition, % at 10 µM; 360,000 compounds, 0.17% hits; further: plate controls were buffer without enzyme for full effect and enzyme alone for no effect
Bead autofluor = flagged as autofluorescent in microsphere protease counterscreen | compound autofluorescence counterscreen, microsphere flow cytometry; stronger effect = higher value | AID 624483 | 360,000 compounds, 3.1% hits | fluorescence intensity (test concentration not listed); in the data active means fluorescence intensity above about 16000; inconclusive means no clear call, values can overlap the other calls
BJeLR lethal = BJeLR cell viability loss; inhibition, % (concentration not given with the values); 300,000 compounds, 0.17% hits; BJeLR (HRASV12) viability, CellTiter-Glo ATP luminescence, 48 h; in the data active means inhibition above about 50%; inconclusive means no clear call, values can overlap the other calls
Active calls of the source: *; u = inconclusive; x = no result given. Unless noted, no stated cut-off is given here; in the data, active means inhibition above about 30%; inconclusive means no clear call, values can overlap the other calls; inactive means below that.

SMILES	SARS 3CLpro inh	BoNT-F LC inh	Anthrax LF inh2	BoNT-A LC inh2	Bead autofluor	BJeLR lethal
CCCc1nc2c3ccccc3ccn2c1CC(C)(C)C	x	-1.1	0.0	0.7	5715	x
CCOC(=O)C1C(=O)NC(N2CCOCC2)=NC1c1ccco1 (stereo not given)	2.7	-11.7	-0.1	-0.8	3097	3.2
O=C1CCC(C(=O)OCc2ccccc2)N1 (stereo not given)	-5.6	-0.7	-0.1	-1.4	24033*	16.9
O=C(CCN1C(=O)/C(=C/C=C/c2ccccc2)SC1=S)Nc1nc2ccccc2s1	-2.6	20.3	28.4	56.5*	2563	-2.9
CCOC(=O)C1=C(c2cccc(Oc3ccccc3)c2)NC(=S)NC1C (stereo not given)	3.2	25.3	-0.5	0.5	4154	-7.0
Cc1ccc(C(C)C)c(OCC(=O)NNC(=O)CC2OC(=O)c3ccccc32)c1 (stereo not given)	x	-3.5	3.5	0.1	5272	12.9
COc1ccc(CNc2nc3ccccc3n2CCN2CCCCC2)c(OC)c1	2.4	6.3	-4.9	3.5	15231	7.8
CCOC(=O)N1CCN(CC(=O)N2c3ccccc3Sc3ccccc32)CC1	0.5	-14.7	-4.4	-1.6	3824	-13.7
Cc1ccc(OC(C)C(=O)N2CCCc3ccccc32)cc1 (stereo not given)	-0.7	-7.8	-7.1	u	17127*	-8.0
Cc1cccc2c1cnn2C(=O)Nc1ccccc1Cl	1.2	-0.8	8.7	-2.3	3281	-2.9
Cn1cnnc1SCC(=O)Nc1ccccc1	2.9	-1.1	3.8	-0.4	5422	-1.2
Cc1ccc(SC(C)C(=O)Nc2cccc(N(C)S(C)(=O)=O)c2)cc1 (stereo not given)	1.6	10.3	-14.9	6.3	19657*	-1.2
Cc1ccc(NC(=O)NCCCN2CCCC2=O)cc1C	2.1	3.2	-6.0	-2.2	4794	10.8
CCOc1cccc(C=Nc2cc(C)cc(C)c2O)c1O	4.8	3.9	-0.6	u	22996*	-14.9
O=C(NCc1cccs1)c1nc2c(nnn2Cc2ccc(F)cc2)c(=O)[nH]1	3.6	-0.5	-2.4	-0.1	16259*	14.8
COc1ccc(Sc2nc(-c3ccccn3)ncc2OC)cc1	3.4	2.1	2.3	-2.1	4049	-1.5
O=C(COC(=O)CC12CC3CC(CC(C3)C1)C2)Nc1ncc(Cl)cc1Cl	4.5	-6.2	-2.4	-3.4	24856*	10.1
c1ccc2c(c1)C1=NCCN1c1ccccc1-2	x	-1.1	-7.3	0.1	3330	x
Cc1ccc(C)c(Cn2nnc3c(=O)[nH]c(C(=O)NCc4ccco4)nc32)c1	-1.4	1.0	-9.3	2.2	22656*	0.4
O=C(CSc1cn(Cc2ccccc2)c2ccccc12)N1CCOCC1	0.0	-9.5	2.1	-1.7	4550	7.8
N#Cc1sc2nc(-c3cccs3)cc(-c3ccccc3)c2c1N	5.8	-0.3	3.4	2.8	5933	-6.3
COc1ccc(C(=O)Nc2ccccc2-c2nnn(CC(=O)NCc3ccco3)n2)cc1	-1.7	-1.2	-0.4	0.0	3703	-3.4
CCOC(=O)c1ccc(NC(=O)C(C)NS(=O)(=O)c2ccc(OC)cc2)cc1 (stereo not given)	4.3	-1.3	1.7	0.2	16181*	-4.0
COCc1cc(C)nc(OC)c1C(N)=O	-2.5	-3.4	-0.2	0.0	3475	0.7
COc1cc(/C=C2/SC(=S)N(CC(=O)NC(C)(C)C)C2=O)cc(OC)c1OC	-1.9	27.9	27.3	31.3*	6534	9.0
SMILES	SARS 3CLpro inh	BoNT-F LC inh	Anthrax LF inh2	BoNT-A LC inh2	Bead autofluor	BJeLR lethal
COc1cnc(-c2ccccn2)nc1Sc1ccc(Cl)cc1	2.5	-6.0	-1.7	u	21806*	-10.5
N#Cc1c(OCC(=O)c2ccccc2)nc2c(c1-c1ccco1)CCc1ccccc1-2	2.7	7.0	-14.5	5.1	18221*	-7.5
O=C(/C(=C\c1ccccc1)c1nc2ccccc2[nH]1)c1ccc(Cl)cc1	5.1	-4.3	-3.2	-0.6	2536	-5.0
COc1nc(C#N)nc(N(C)C)n1	-0.5	-0.6	-2.1	-0.5	20512*	14.6
COc1ccccc1C(=O)Nn1c(C2CCC2)nc2ccccc2c1=O	6.7	-0.2	-0.3	u	23194*	-1.5
CC(C)/C=C1\CC/C(=C\c2ccc(N(C)C)cc2)C1=O	-1.6	9.4	15.7	34.2*	6586	-6.4
CC1CCCCN1c1cc(C#N)c(C#N)cc1[N+](=O)[O-] (stereo not given)	-0.7	-22.5	-2.9	-1.9	7974	-3.6
CCCN1C(=O)/C(=C/c2c(NCCCOC(C)C)nc3c(C)cccn3c2=O)SC1=S	-1.0	35.3*	8.3	14.8	4542	3.2
Cc1cc2cc(CNC(=O)C3CC3)ccc2n1C	5.4	6.0	26.9	18.3	13924	-6.3
O=C(CCN1C(=O)COc2ccccc21)NCCCN1CCc2ccccc2C1	-2.5	-14.7	-3.5	-11.3	18721*	1.4
CC1Cc2ccccc2N1C(=O)CN1CCCCC1 (stereo not given)	0.3	-16.9	-7.3	0.8	3845	-3.8
O=c1[nH]c(=O)n(C2CC(O)C(CO)O2)cc1I (stereo not given)	x	-2.7	-0.9	-0.1	3880	x
CCCCC(=O)NC(=S)Nc1ccccc1C(=O)Nc1ccccc1	-2.0	14.6	-8.8	u	17346*	-9.3
Cc1ccc2c(c1C)NC(=O)C2(O)CC(=O)c1ccc2c(c1)OCO2 (stereo not given)	-6.0	-0.5	-3.0	u	16395*	-4.5
CC(C)(C)c1ccc(C(=O)CC(=O)c2cc(Cl)ccc2O)cc1	5.3	-1.2	-1.3	-0.6	21100*	3.4
CSc1nc(N(C)CCO)c2sc3nc(-c4ccco4)c4c(c3c2n1)CCC4	-4.2	-0.8	-1.8	u	22092*	-7.8
COc1ccc2c(c1)CC(C(=O)Nc1ccc(Cl)cc1)/C(=N/O)O2 (stereo not given)	3.0	8.4	5.1	1.3	4251	8.4
CN(C)/C=C/C(=O)c1cnc(-c2ccccc2Cl)s1	0.8	6.7	1.4	0.0	4516	8.7
CCOC(=O)c1ccc(NC(=O)C23CCC(C)(C(=O)O2)C3(C)C)cc1 (stereo not given)	-1.6	0.3	-2.1	0.2	16270*	1.4
CC(C)c1cccc(-c2csc(C(C)(O)c3ccncc3)n2)c1 (stereo not given)	x	8.5	-7.5	0.0	3936	x
CC1Oc2ccccc2N(CC(=O)N2CCCc3ccccc32)C1=O (stereo not given)	5.0	12.7	-16.5	11.4	18633*	6.6
CCCNS(=O)(=O)c1ccc(CCC(=O)Nc2cc(Cl)ccc2Oc2ccccc2)cc1	3.0	-5.8	-4.7	0.0	3009	1.7
COc1cc(OC)cc(C(=O)Nc2ccc(S(=O)(=O)N(C)C)cc2)c1	-2.5	-1.7	-2.5	0.6	19847*	-4.5
CCCCNC(=O)Nc1cc(C)on1	-4.5	-5.6	0.2	-2.8	20643*	-15.1
CS(=O)(=O)NNC(=O)Cn1nnc(-c2ccc(OCc3ccccc3Cl)cc2)n1	x	-16.5	-1.2	-0.4	4552	2.6
CCN(CC)CCNc1ccnc2cc(Cl)ccc12	-4.2	-0.2	-0.5	-0.5	20811*	-5.8
CC(C)CCNC(=O)c1ccc(CSCc2cccc(F)c2)o1	2.9	3.8	-4.5	5.4	17562*	-5.9
